Reference: PubChem BioAssay (NCATS)
Results filed as inconclusive are left out. Active and inactive are the calls of the source. Calls come from the whole dose curve; as a rule, active = well fitted curve in the direction sought with a large enough effect; inconclusive = small, poorly fitted or top-dose-only effect, or another doubt; inactive = no such curve, though single readings can be large; an effect the other way counts as inactive or inconclusive.

Assays:
[1] = target: Cellular tumor antigen p53 (Homo sapiens) (UniProt P04637); assay: Primary qHTS for small molecule compounds that upregulate eGFP-tagged delta133p53alpha (in N-terminal) cells. (AID 2060322); conditions: NCI-H358 eGFP-delta133p53alpha fluorescence, 24 h; activation: stronger effect = higher value;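 note: cells pre-induced with doxycycline then dosed without doxycycline; series mostly up to about 56 µM; 0% = DMSO vehicle and 100% = reference activator; nearly all actives have a fitted effect of over 75% in size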
Sequence of Cellular tumor antigen p53 (Homo sapiens) (P04637 whole entry, looked up): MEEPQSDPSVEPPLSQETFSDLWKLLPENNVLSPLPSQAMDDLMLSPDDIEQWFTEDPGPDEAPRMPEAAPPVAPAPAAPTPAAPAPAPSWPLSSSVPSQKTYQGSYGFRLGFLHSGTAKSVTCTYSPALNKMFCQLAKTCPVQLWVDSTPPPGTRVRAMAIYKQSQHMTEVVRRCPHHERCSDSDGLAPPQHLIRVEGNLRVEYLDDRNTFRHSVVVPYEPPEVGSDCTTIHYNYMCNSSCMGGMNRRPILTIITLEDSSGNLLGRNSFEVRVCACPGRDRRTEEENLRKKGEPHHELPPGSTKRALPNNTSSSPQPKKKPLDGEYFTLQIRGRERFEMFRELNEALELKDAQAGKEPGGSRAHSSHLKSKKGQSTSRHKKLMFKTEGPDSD
How it was run: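 NCI-H358 cells pre-induced 24 h with 10 ng/ml doxycycline for eGFP-delta133p53alpha, plated dox-free and exposed 24 h at 37C to titrated compounds. Fixed, Hoechst-stained; gated GFP peak intensity by laser scanning cytometry, normalized to DMSO (0%) and 57.5 uM 5-azacytidine (100%).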

[2] = target: Aldehyde dehydrogenase, mitochondrial (Homo sapiens) (UniProt P05091); assay: qHTS for Inhibitors of the Aldehyde Dehydrogenase Family (ALDH2) Primary screen (AID 2061308);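 note: plate controls were vehicle for no effect and reference inhibitor for full effect; nearly all actives have a fitted effect of over 55% in size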
[3] = target: Retinaldehyde dehydrogenase 3 (Homo sapiens) (UniProt P47895); assay: qHTS for Inhibitors of the Aldehyde Dehydrogenase Family (ALDH1A3) Primary screen (AID 2061315);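 note: plate controls were DMSO vehicle for no effect and reference inhibitor for full effect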

CC1(CO)CCCC2(C)C3COC(=O)C3=CC(O)C12 (configuration not stated)
inactive: activation [1] -8.04% | Potency [2] | Potency [3]

CN1C(=O)N(c2cc(Cl)cc(Cl)c2)C(=O)[C@@]1(C)Cc1ccc(Br)cc1
inactive: activation [1] 5% | Potency [2] | Potency [3]

C=C1C(=O)OC2C1C(O)CC1(C)C(O)CCC(C=O)C21 (configuration not stated)
inactive: activation [1] 13.4% | Potency [2] | Potency [3]

CC(=O)c1ccc(O[C@@H]2O[C@H](CO[C@@H]3OC[C@@H](O)[C@H](O)[C@H]3O)[C@@H](O)[C@H](O)[C@H]2O)cc1
inactive: activation [1] -12.2% | Potency [2] | Potency [3]

C[C@@H]1CC[C@@]23CC[C@]4(C)[C@@](C=CC5[C@@]6(C)CC[C@H](O)C(C)(C)C6CC[C@]54C)(OC2=O)C3[C@H]1C (some centres not stated)
inactive: activation [1] 12.2% | Potency [2] | Potency [3]

Cc1ccc(Sc2cncc3sc(C(N)=O)cc23)cc1
inactive: activation [1] -17.7% | Potency [2] | Potency [3]

CC(C)C(NC(=O)c1ccc2ccccc2n1)C(=O)NC(CC(=O)O)C(=O)COc1c(F)cccc1F (configuration not stated)
inactive: activation [1] 2.33% | Potency [2] | Potency [3]

CC1(C)CC[C@]2(C(=O)O)CC[C@]3(C)C(=CCC4[C@@]5(C)C[C@@H](O)[C@H](O)[C@@](C)(CO)C5[C@H](O)C[C@]43C)[C@@H]2C1 (some centres not stated)
inactive: activation [1] -19.8% | Potency [2] | Potency [3]

C=C1[C@@H]2CC[C@@H]3[C@@](CCC4C(C(=O)O)(C(=O)O)C[C@@H](O[C@@H]5O[C@H](CO)[C@@H](O)[C@H](O)[C@H]5OC(=O)CC(C)C)C[C@]43C)(C2)[C@H]1O (some centres not stated)
inactive: activation [1] -16% | Potency [2] | Potency [3]

C/C=C/C[C@@H](C)[C@@H](O)[C@H]1C(=O)N[C@@H](CC)C(=O)N(C)CC(=O)N(C)[C@@H](CC(C)C)C(=O)N[C@@H](C(C)C)C(=O)N(C)[C@@H](CC(C)C)C(=O)N[C@@H](C)C(=O)N[C@H](C)C(=O)N(C)[C@@H](CC(C)C)C(=O)N(C)[C@@H](CC(C)C)C(=O)N(C)[C@H](C(C)C)C(=O)N1C
inactive: activation [1] 11.5% | Potency [2] | Potency [3]

C=C1[C@H](OC(C)=O)[C@H]2[C@@H](OC(C)=O)[C@](C)(OC(C)=O)C[C@]2(OC(C)=O)C(=O)[C@H](C)/C=C/C(C)(C)C(=O)[C@H](OC(=O)C(C)CC)[C@H]1OC(C)=O (some centres not stated)
inactive: activation [1] -14.5% | Potency [2] | Potency [3]

CC1=C(C)C(=O)OC(C(C)C2CCC3C4CC=C5CC(OC6OC(COC7OC(CO)C(O)C(O)C7O)C(O)C(O)C6O)CC(O)C5(C)C4CCC23C)C1 (configuration not stated)
inactive: activation [1] 9.16% | Potency [2] | Potency [3]

CC(O)/C=C/C1C(C)C(O[C@@H]2O[C@H](CO)[C@@H](O)[C@H](O)[C@H]2O)C(O)CC1(C)C (some centres not stated)
inactive: activation [1] 12.2% | Potency [2] | Potency [3]

C/C=C(\C)C(=O)O[C@H]1C[C@](C)(O)[C@H]2CC=C(C)[C@H]2[C@@H]2OC(=O)[C@H](C)[C@H]21
inactive: activation [1] -15.2% | Potency [2] | Potency [3]

CC(=O)c1ccc(OCC(=O)N2CCCCC2)cc1
inactive: activation [1] -3% | Potency [2] | Potency [3]

COc1ccc(/C=C/C(N)=O)cc1OC
inactive: activation [1] 2.68% | Potency [2] | Potency [3]

CC(=O)O[C@@H]1CC[C@@]2(C)[C@H](CC[C@@H]3[C@@H]2C[C@H](OC(C)=O)[C@]2(C)[C@@H](C(C)=O)CC[C@@H]32)C1
inactive: activation [1] 5% | Potency [2] | Potency [3]

O=C(NCCO)c1cccc(-c2cc(Nc3ccc(OC(F)(F)F)cc3)ncn2)c1
inactive: activation [1] 1.79% | Potency [2] | Potency [3]

COc1ccc(C(=O)CC(=O)O)c2c1C=CC(C)(C)O2
inactive: activation [1] 23.2% | Potency [2] | Potency [3]

CC1(C)CC[C@]2(C(=O)O)[C@H](O)C[C@]3(C)C(=CCC4[C@@]5(C)CC[C@H](O[C@@H]6O[C@H](CO[C@@H]7OC[C@H](O)[C@H](O)[C@H]7O[C@@H]7OC[C@H](O)[C@H](O)[C@H]7O)[C@@H](O)[C@H](O)[C@H]6O)C(C)(C)C5CC[C@]43C)[C@@H]2C1 (some centres not stated)
inactive: activation [1] -4.46% | Potency [2] | Potency [3]

OC[C@H]1O[C@@H](O[C@H]2[C@H](OCc3ccccc3)O[C@H](CO[C@@H]3OC[C@@H](O)[C@H](O)[C@H]3O)[C@@H](O)[C@@H]2O)[C@H](O)[C@@H](O)[C@@H]1O
inactive: activation [1] -15.2% | Potency [2] | Potency [3]

Cc1c(O)cc2c(c1O)COC1(O)CCCOC21 (configuration not stated)
inactive: activation [1] -17.6% | Potency [2] | Potency [3]

CC1(C)CC[C@]2(C(=O)O)[C@H](O)C[C@]3(C)C(=CCC4[C@@]5(C)CC[C@H](O[C@@H]6O[C@H](CO[C@@H]7OC[C@H](O)[C@H](O)[C@H]7O[C@@H]7OC[C@@H](O)[C@H](O)[C@H]7O)[C@@H](O)[C@H](O)[C@H]6O[C@@H]6O[C@H](CO)[C@@H](O)[C@H](O)[C@H]6O)C(C)(C)C5CC[C@]43C)[C@@H]2C1 (some centres not stated)
inactive: activation [1] -17.6% | Potency [2] | Potency [3]

CC(C)C(C#N)O[C@@H]1O[C@H](CO[C@@H]2OC[C@](O)(CO)[C@H]2O)[C@@H](O)[C@H](O)[C@H]1O (some centres not stated)
inactive: activation [1] 6.87% | Potency [2] | Potency [3]
